In PubChem BioAssay (Tox21):
Several values for one entry are separate records, joined by “and”; a condition that tells them apart may be missing. Identical values can stand only once. Results filed as inconclusive are left out. Where a call stands in place of a potency, no number is given. The source holds several records for some structures; these can differ, active in one and inactive in another. Activity calls are given as the source filed them. The call rests on the fitted dose curve.

test: p53 small molecule agonists, cell-based qHTS assay with rat liver microsomes: qHTS cell viability counter screen (AID 1963580); details: p53RE-bla HCT-116 + rat microsomes, ATP viability, 16 h; series mostly up to 66 µM; activity change, negative = cytotoxicity: at the top concentration; further: nearly all actives have a fitted effect of over 45% in size
Source text: National Center for Advancing Translational Sciences [NCATS]
Division of Preclinical Innovation [DPI]
U.S. Environmental Protection Agency [EPA]
National Institutes of Environmental Health Sciences [NIEHS]
National Toxicology Program [NTP]
U.S. Food and Drug Administration [FDA]
p53, a tumor suppressor protein, is activated following cellular insult, including DNA damage and other cellular stresses. The activation of p53 regulates cell fate by inducing DNA repair, cell cycle arrest, apoptosis, or cellular senescence. The activation of p53, therefore, is a good indicator of DNA damage and other cellular stresses. The CellSensor p53RE-bla HCT-116 cell line contains a stably integrated beta-lactamase reporter gene under control of the p53 response elements. The activation of the reporter gene under culture conditions can be detected by fluorescence intensity. This cell line was used to screen the Tox21 10K compound library in the condition of presence of rat liver microsomes and to identify agonists that activate the p53 signaling pathway after in vitro metabolic activation (Ooka et al., Archive of Toxicology 96:1975-1987, 2022). The cytotoxicity of the Tox21 compound library against the p53 RE-bla HCT-116 cell line was tested in parallel by measuring the intra cellular ATP content in the same wells.
Tox21 Assay Protocol Summary:
The p53RE-bla cells were dispensed at 4,000cells/3ul/well in 1536-well black-clear bottom plates. After the assay plates were incubated at 37 C, 5% CO2 incubator for 5 hours, 23 nL of compounds dissolved in DMSO, positive controls or DMSO only was transferred to the assay plate. Following compound addition, 3 uL of rat liver microsomes (Molecular Toxicology, Boone, NC) at final concentration of 0.5 mg/mL and 1uL of B-Nicotinamide adenine dinucleotide 2'-phosphate (NADPH) at final concentration of 0.5 mg/mL were transferred to the assay plate. The plates were incubated at 37 C for 16 hours. 1 uL of LiveBLAzer detection mixture was added to each well and the plates were incubated at room temperature in the dark for 2 h. Fluorescence intensity at 460 and 530 nm emission and 405 nm excitation were measured by an Envision plate reader. For cell viability readout that measures cytotoxicity, 4 ul/well of CellTiter-Glo reagent was added into the assay plates using a Flying Reagent Dispenser. After 30 min incubation at room temperature, the luminescence intensity in the plates was measured using a ViewLux plate reader.
Potency means the concentration at half of the fitted maximal effect.

| Structure (SMILES) | activity change, negative = cytotoxicity | Potency |
| --- | --- | --- |
| Cc1ccc(N)cc1C | 2.67% (inactive) | – |
| CC(C)Nc1ccc(Nc2ccccc2)cc1 | – | 36.2 µM (active) and 45.8 µM (active) |
| CC(C)(O)C(Cl)(Cl)Cl | 9.52% [at 30.3 µM] (inactive) | – |
| O=S(=O)(O)O | – | inactive |
| OCCCl | 10.7% (inactive) | – |
| O=NN1CCOCC1 | – | inactive |
| CCNc1nc(Cl)nc(NCC)n1 | – | inactive |
| N#Cc1cc(Br)c(O)c(Br)c1 | – | inactive |
| CCN(CC)C(=O)C(C)Oc1cccc2ccccc12 (stereo not given) | – | inactive |
| C[Si](Cn1cncn1)(c1ccc(F)cc1)c1ccc(F)cc1 | 3.51% (inactive) | – |
| CCCCc1c(C)nc(NCC)[nH]c1=O | 8.18% (inactive) | – |
| CCCCCCCCCCCCCC[P+](CCCCCC)(CCCCCC)CCCCCC | – | 16.3 µM (active) and 20.6 µM (active) and inactive |
| CCCCCCI | 0.516% (inactive) | – |
| O=C(O)CC(O)(CC(=O)O)C(=O)O | – | inactive |
| CCN(N=O)C(N)=O | – | inactive |
| C#CC(C)(C)NC(=O)c1cc(Cl)cc(Cl)c1 | – | inactive |
| CC(Br)C(=O)O (stereo not given) | – | inactive |
| O=C(Cl)OCCOCCOC(=O)Cl | -0.153% (inactive) | – |
| CCCCCCCCCCCC#N | – | inactive |
| CC(C)(C1CCC(O)CC1)C1CCC(O)CC1 (stereo not given) | 5.8% (inactive) | – |

| Structure (SMILES) | activity change, negative = cytotoxicity | Potency |
| --- | --- | --- |
| N#CCCO | 13% (inactive) | – |
| Clc1ccc(C(Cl)(Cl)Cl)cc1 | – | inactive |
| CC(C)OC(=O)Cc1ccccc1 | -3.62% (inactive) | – |
| Oc1ccc(Cl)cc1 | – | inactive |
| Clc1ccc(C(Cl)(Cl)Cl)cn1 | -2.39% (inactive) | – |
| COC(=O)c1cncn1C(C)c1ccccc1 (stereo not given) | 0.929% [at 30.3 µM] (inactive) | – |
| CNC(=O)O/N=C(\SC)C(=O)N(C)C | – | inactive |
| CNC(=O)Oc1ccccc1OC(C)C | – | inactive |
| Cc1ccc(O)c(C)c1 | – | inactive |
| N#CCCC#N | 3.9% (inactive) | – |
| COc1ccc(C(CN(C)C)C2(O)CCCCC2)cc1 (stereo not given) | – | inactive |
| Nc1c(Cl)cc([N+](=O)[O-])cc1Cl | – | inactive |
| CC(C)CCCCCOC(=O)c1ccccc1C(=O)OCCCCCC(C)C | 1% (inactive) | – |
| Nc1cc(Cl)cc(C(=O)O)c1Cl | – | inactive |
| CCCCCCCC[N+](C)(CCCCCCCC)CCCCCCCC | – | 14.4 µM (active) and inactive and 40.8 µM (active) |
| Brc1ccc(Oc2ccccc2)cc1 | – | inactive |
| CC(C)NC(=O)N1CC(=O)N(c2cc(Cl)cc(Cl)c2)C1=O | – | inactive |
| COc1ccc(O)c(C(C)(C)C)c1 | – | inactive |
| CC(C)(O)C#N | – | inactive |
| N#Cc1ccccc1Cl | 16.5% (inactive) | – |
